Data on 28 compounds can be found in PubChem BioAssay (Tox21).

Inconclusive results are not listed. Entries that show only a call come without a potency. Calls of active or inactive are those of the source. Calls follow the shape of the dose curve; as a rule, active = well fitted cell-killing curve with a large enough effect in the repeat runs; inconclusive = weak or mixed curves, or effect the other way; inactive = flat fitted curve, though single readings scatter.

A short description of this assay: cAMP Responsive Elements (CRE) small molecule agonists, cell-based qHTS assay: qHTS cell viability counter screen (AID 2060914). Also: nearly all actives have a fitted effect of over 50% in size. The note with it: CRE-bla HEK293T viability, CellTiter-Glo luminescence, 5 h; series mostly up to 92.4 µM. The procedure, abridged: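 CRE-bla HEK293T cells in 10% dialyzed FBS medium were exposed to compounds for 3 h at 37C after 18 h plating. CellTiter-Glo was then added in the same wells, and luminescence was read after 30 min at room temperature.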
Regarding `c1ccc(-c2ccccc2)cc1`, the Potency entry is “inactive”.
For the compound `CNC(=O)Oc1cccc2c1OC(C)(C)O2`, the Potency entry was “inactive”.
The result for `CCOP(=S)(OCC)Oc1cc(Cl)c(Br)cc1Cl` reads “inactive”; that for `CC1COC(Cn2cncn2)(c2ccc(Oc3ccc(Cl)cc3)cc2Cl)O1` (stereo not drawn), “inactive”.
For `CN(C)N=O`, the Potency result was “inactive”.
The result for `CCCCOCN(C(=O)CCl)c1c(CC)cccc1CC` reads “inactive”; that for `c1cc2c(c(N3CCNCC3)c1)OCCO2`, “inactive”; that for `Cc1cccc(N=Nc2ccc(N(C)C)cc2)c1`, “inactive”.
The result for `O=C(c1ccccc1)C(Cl)Cl` reads “inactive”.
The result for `COc1cc(C[C@@H](C)N)c(OC)cc1Br` reads “inactive”; that for `CCCCCCCCCCn1cc[n+](C)c1`, “inactive”; that for `NCC1(CC(=O)O)CCCCC1`, “inactive”.
With `CC(C)O.CC(C)O.OCCN(CCO)CCO.OCCN(CCO)CCO.[Ti]`, the Potency entry is “inactive”.
The result for `COC(=O)c1ccccc1S(=O)(=O)NC(=O)N(C)c1nc(C)nc(OC)n1` reads “inactive”.
The result for `CCNc1nc(NCC)nc(SC)n1` reads “inactive”; that for `Clc1ccc(C(Cl)(Cl)Cl)cn1`, “inactive”.
The result for `CC(C)Nc1ccc(Nc2ccccc2)cc1` reads “inactive”; that for `Cl/C=C\CCl`, “inactive”; that for `N#CCCl`, “inactive”.
On to `N#CN`, for which the Potency entry was “inactive”.
The result for `Cc1coc2c1CCC(C)C2` (stereo not drawn) reads “inactive”; that for `CCCCCCCCCCCCOS(=O)(=O)O`, “inactive”.
On to `CC(C)[C@@H](C(=O)O[C@@H](C#N)c1cccc(Oc2ccccc2)c1)c1ccc(Cl)cc1`, for which the Potency result was “inactive”.
The result for `CC1CN1P(=O)(N1CC1C)N1CC1C` (stereo not drawn) reads “inactive”.
The result for `N#C/C=C/C#N` reads “inactive”; that for `O=C1NCN(c2ccccc2)C12CCN(CCCOc1ccc(F)cc1)CC2`, “inactive”; that for `NCCCNCCCN`, “inactive”.
Regarding `CCN(CC)C(=O)N[C@@H]1C=C2c3cccc4[nH]cc(c34)C[C@@H]2N(C)C1`, the Potency entry is “inactive”.
